Test results as given in PubChem BioAssay (EPA / NIEHS).
Inconclusive results are not listed. Active and inactive are the calls of the source. The calls were made as follows, unless noted: active = hit-call score of the fitted dose curve at least 0.9, where 1 is the maximum; inactive = score below 0.9.

Experiments:
[1] = APR_HepG2_CellCycleArrest_1hr: Apredica 1-hour HepG2 Assay for Cell Cycle Arrest (AID 2282666); details: high-content imaging, actives raise or lower the signal
Outline: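 Cell cycle arrest scored from nuclear DNA content (Hoechst 33342) using high-content imaging of fixed HepG2 cells after 1 h treatment across 0.39–200 uM, in duplicate. Gain or loss fitted relative to 0.5% DMSO.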

[2] = ACEA_ER_80hr: ACEA Biosciences xCELLigence Real-Time Cell Analysis on Estrogen Receptor Agonism for Proliferation (AID 2282667; active = hit-call score of the fitted dose curve at least 0.9, where 1 is the maximum); details: T47D proliferation, impedance (xCELLigence), 80 h
Outline: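 Real-time electrical impedance tracked growth of the human breast line T47D, with the 80 h post-dosing value used. Dosing spanned eight 1:4 steps down from a 100 uM final top concentration, run in duplicate.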

[3] = APR_HepG2_CellLoss_1hr: Apredica 1-hour HepG2 Assay for Cell Loss (AID 2282668); details: high-content imaging;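 also: curves fitted both ways against DMSO so gain or loss of cells counts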
Outline: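 Cell number comes from high-content imaging of Hoechst-labelled nuclei in fixed HepG2 cells. Cells were exposed for 1 h to ten concentrations from 0.39 to 200 uM in 0.5% DMSO. Gain or loss was fitted against DMSO controls.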

[4] = APR_HepG2_MicrotubuleCSK_1hr: Apredica 1-hour HepG2 Assay for Microtubule CSK Stabilty (AID 2282669); details: HepG2 microtubule cytoskeleton imaging, actives raise or lower the signal
Outline: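 Alpha-tubulin immunofluorescence, imaged by automated high-content microscopy with Hoechst nuclear segmentation, measured cytoskeletal change after 1 h dosing of HepG2 at 0.39–200 uM in 0.5% DMSO. Activity fitted in both directions relative to DMSO.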

[5] = APR_HepG2_p53Act_1hr: Apredica 1-hour HepG2 Assay for p53 Activation (AID 2282671); details: high-content imaging, actives raise or lower the signal
Outline: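 After 1 h exposure (0.39–200 uM, 0.5% DMSO final, duplicates), fixed HepG2 cells were labelled with anti-p53 antibody plus Hoechst nuclear stain. Fluorescence quantified by automated 20x imaging; changes fitted in both directions against DMSO.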

[6] = APR_HepG2_P-H2AX_1hr: Apredica 1-hour HepG2 Assay for H2AX Phosphorylation (AID 2282673); details: high-content imaging, actives raise or lower the signal
Outline: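 Phospho-H2A.x immunofluorescence (1:200, FITC secondary) plus Hoechst nuclear stain, quantified by high-content imaging in HepG2 after 1 hr compound exposure. Ten concentrations, 0.39 to 200 uM, in duplicate with 0.5% DMSO; fit both directions against DMSO.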

[7] = APR_HepG2_MitoMass_1hr: Apredica 1-hour HepG2 Assay for Mitochondrial Mass (AID 2282674); details: high-content imaging, actives raise or lower the signal
Outline: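 Mitochondrial mass is taken from MitoTracker Red CMXRos (250 nM, 30 min, pre-fixation) fluorescence imaged at 20x in HepG2 cells. Exposure lasted 1 hr across ten concentrations, 0.39 to 200 uM, 0.5% DMSO; DMSO baseline, bidirectional fitting.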

[8] = APR_HepG2_MitoMembPot_1hr: Apredica 1-hour HepG2 Assay for Mitochondrial Membrane Potential (AID 2282675); details: imaging, actives raise or lower the signal
Outline: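 Mitochondrial membrane potential read as MitoTracker Red CMXRos intensity by automated imaging of fixed HepG2 cells. Dye at 250 nM for 30 min pre-fixation; compounds 0.39 to 200 uM for 1 hour, duplicate wells, 0.5% DMSO.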

[9] = APR_HepG2_CellCycleArrest_24hr: Apredica 24-hour HepG2 Assay for Cell Cycle Arrest (AID 2282905); details: imaging, actives raise or lower the signal;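 also: cell cycle arrest scored as ratio of 2N to 4N nuclear DNA content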
Outline: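 Readout: Hoechst 33342 nuclear DNA content by high-content fluorescent imaging, six images/well, 20x. Human HepG2 liver cells, 24 hr compound exposure, 0.39–200 uM, final DMSO 0.5% v/v. Gain or loss fitted relative to DMSO baseline.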

[10] = APR_HepG2_StressKinase_1hr: Apredica 1-hour HepG2 Assay for Stress Kinase (AID 2282906); details: HepG2 stress kinase (phospho-c-Jun) imaging, actives raise or lower the signal
Outline: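 High-content imaging of phospho-c-Jun immunostaining (with Hoechst nuclear identification) after a 1 h exposure of HepG2 cells to 10 concentrations from 0.39 to 200 uM, final DMSO 0.5%. Fitted bidirectionally against DMSO.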

[11] = APR_HepG2_CellLoss_24hr: Apredica 24-hour HepG2 Assay for Cell Loss (AID 2282908); details: high-content imaging;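 as to AC50: fit in both directions so a hit may be cell loss or gain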
Outline: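 Read-out: Hoechst 33342-stained nuclei counted by automated fluorescence imaging after formaldehyde fixation and Triton permeabilization. Ten concentrations, 0.39 to 200 uM, duplicate wells, 0.5% DMSO final. Gain or loss of signal fitted relative to DMSO baseline.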

[12] = APR_HepG2_MicrotubuleCSK_24hr: Apredica 24-hour HepG2 Assay for Microtubule CSK Stabilty (AID 2282909); details: HepG2 microtubule cytoskeleton imaging, actives raise or lower the signal
Outline: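 Read-out: alpha-tubulin immunofluorescence intensity by automated high-content imaging of fixed HepG2 cells after 24 h compound treatment. Ten concentrations, 0.39 to 200 uM, in duplicate; DMSO 0.5% v/v. Taxol positive control; DMSO-normalized bidirectional curve fitting.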

[13] = APR_HepG2_MitoticArrest_24hr: Apredica 24-hour HepG2 Assay for Mitotic Arrest (AID 2282910); details: high-content imaging, actives raise or lower the signal
Outline: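 HepG2, 24 hr dosing, 0.39–200 uM, 0.5% DMSO final. Formaldehyde-fixed, Triton-permeabilised, anti-phospho-histone H3 plus Hoechst. ArrayScan imaging at 20x; bidirectional fit vs DMSO baseline.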

[14] = APR_HepG2_MitoMembPot_24hr: Apredica 24-hour HepG2 Assay for Mitochondrial Membrane Potential (AID 2282911); details: imaging, actives raise or lower the signal
Outline: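 Cells are dosed for 24 hr across 0.39 to 200 uM with solvent held at 0.5% DMSO. They are then stained with 250 nM MitoTracker Red CMXRos for 30 min, fixed in 3.7% formaldehyde and imaged.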

[15] = APR_HepG2_MitoMass_24hr: Apredica 24-hour HepG2 Assay for Mitochondrial Mass (AID 2282912); details: high-content imaging, actives raise or lower the signal
Outline: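 HepG2, 24 hr dosing, 10 concentrations 0.39–200 uM in duplicate, DMSO 0.5% final. MitoTracker Red CMXRos 250 nM, 30 min pre-fix; 3.7% formaldehyde fix. Imaging-based fluorescence intensity; gain/loss fit vs DMSO baseline.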

[16] = APR_HepG2_p53Act_24hr: Apredica 24-hour HepG2 Assay for p53 Activation (AID 2282913); details: high-content imaging, actives raise or lower the signal;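 also: p53 protein immunofluorescence averaged per cell in HepG2 with Hoechst nuclei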
Outline: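 Human HepG2 liver cells; 24 hr cpd treatment, 0.39–200 uM, 0.5% DMSO final. Fixed in 3.7% formaldehyde, permeabilized with 0.5% Triton X-100, stained with anti-p53/Cy5 plus Hoechst 33342. Six images per well at 20x; gain or loss vs DMSO.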

[17] = APR_HepG2_CellCycleArrest_72hr: Apredica 72-hour HepG2 Assay for Cell Cycle Arrest (AID 2282914); details: high-content imaging, actives raise or lower the signal
Outline: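 Read-out is Hoechst-stained nuclear DNA content measured by automated fluorescence imaging (20x, six images per well), fitted in both directions relative to DMSO. Human HepG2 liver cells received 0.39–200 uM compound for 72 hr at 0.5% v/v DMSO.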

[18] = APR_HepG2_NuclearSize_1hr: Apredica 1-hour HepG2 Assay for Nuclear Size (AID 2282670); details: high-content imaging, actives raise or lower the signal
Outline: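 Nuclear size measured by high-content imaging of Hoechst 33342 nuclear stain after formaldehyde fixation; human HepG2 line exposed 1 hr to compounds at 0.39–200 uM in 0.5% DMSO, with bidirectional curve fitting relative to DMSO.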

[19] = APR_HepG2_MitoticArrest_1hr: Apredica 1-hour HepG2 Assay for Mitotic Arrest (AID 2282672); details: high-content imaging, actives raise or lower the signal
Outline: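 Ten-point concentration series (0.39 to 200 uM, duplicates, 0.5% v/v DMSO) applied to human HepG2 liver cells for 1 hr. High-content imaging of phospho-histone H3 and Hoechst-stained nuclei after fixation and permeabilization; DMSO-normalised bidirectional fit.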

[20] = APR_HepG2_NuclearSize_24hr: Apredica 24-hour HepG2 Assay for Nuclear Size (AID 2282907); details: high-content imaging, actives raise or lower the signal
Outline: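 Read-out: nuclear diameter from Hoechst 33342 (2 ug/mL) imaging of fixed HepG2 cells, 20x, six fields/well. Compounds ran at 0.39–200 uM for 24 hr, 0.5% DMSO final. Gain or loss was fitted bidirectionally relative to the DMSO baseline.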

Measured: AC50

COP(=S)(OC)Oc1ccc([N+](=O)[O-])c(C)c1
not listed: [18] | [19] | [20]
inactive: all other assays above

Cc1ccc(N=CN(C)C=Nc2ccc(C)cc2C)c(C)c1
active: [8] 108 µM | [11] 117 µM | [14] 44.7 µM
not listed: [10] | [12]
inactive: all other assays above

COc1cc(Cl)c(OC)cc1Cl
not listed: [8] | [18] | [19]
inactive: all other assays above

CCCCOCN(C(=O)CCl)c1c(CC)cccc1CC
active: [10] 47.5 µM | [11] 35.3 µM | [12] 31.2 µM
not listed: [8] | [20]
inactive: all other assays above

CNC(=O)N(C)c1nnc(C(C)(C)C)s1
not listed: [4] | [8] | [18] | [20]
inactive: all other assays above

CC(C)Oc1cccc(NC(=O)c2ccccc2C(F)(F)F)c1
not listed: [4] | [10] | [19]
inactive: all other assays above

O=C(O)c1c(Cl)ccc2cc(Cl)cnc12
not listed: [4] | [5] | [8] | [12] | [16] | [20]
inactive: all other assays above

Cc1cnc(C2=NC(C)(C(C)C)C(=O)N2)c(C(=O)O)c1 (centres undefined)
not listed: [4] | [12] | [18]
inactive: all other assays above
